Source: PubChem BioAssay
Compounds with a hit are over-represented: about 2.4% of the library has one in this group of screens.
D2 PAM-1: human D2 receptor positive allosteric modulation; hit rate 0.23% among 360,000; potentiation, % (concentration not given with the values); AID 624464; DiscoveRx D2 beta-arrestin cells, luminescence, 90 min; 100% = 57 uM dopamine signal; P14416; in the data active = potentiation above about 50%; inconclusive = mostly about 30% to 49%
Target sequence (P14416 whole entry, looked up): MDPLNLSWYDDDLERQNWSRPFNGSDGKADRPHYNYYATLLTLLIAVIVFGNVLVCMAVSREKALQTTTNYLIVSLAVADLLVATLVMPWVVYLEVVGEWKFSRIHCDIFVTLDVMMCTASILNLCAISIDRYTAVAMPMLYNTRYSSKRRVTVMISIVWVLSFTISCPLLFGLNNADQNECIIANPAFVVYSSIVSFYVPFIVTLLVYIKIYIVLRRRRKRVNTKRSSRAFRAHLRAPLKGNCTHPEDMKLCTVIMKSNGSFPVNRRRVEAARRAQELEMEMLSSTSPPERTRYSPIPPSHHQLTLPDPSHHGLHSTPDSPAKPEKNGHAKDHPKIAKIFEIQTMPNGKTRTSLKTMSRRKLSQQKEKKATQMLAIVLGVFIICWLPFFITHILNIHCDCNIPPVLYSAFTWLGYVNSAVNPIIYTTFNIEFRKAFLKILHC
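D2 cells co-treated with compound plus 50 nM dopamine (EC20) for 90 min at 37 deg C to detect potentiation. Beta-arrestin recruitment was read as enzyme-fragment luminescence after 1 h at ambient temperature. Full response was set by 57 uM dopamine.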
B2AR arrestin: beta2AR (human) beta-arrestin recruitment activity; P07550; hit rate 0.02% among 330,000; Potency, µM (titrated, usually from 46.1 µM), without a hit: top-dose activation, most hits filed as activators; AID 492947; beta-arrestin recruitment to beta2AR, cell-based reporter;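 note: potency is the fitted concentration of half-maximal effect; 0% = DMSO controls and full agonism = EC100 isoproterenol or metaproterenol; nearly all actives have a fitted effect of over 65% in size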
D2 antagonist: antagonists of human D2 dopamine receptor. P14416. HEK293 TREx D2 cells, calcium flux, dopamine EC80. inhibition, % at 10 µM. hit rate 2% among 340,000. AID 485344; in the data active = inhibition above about 30%; inactive = below that, where a call was filed; note: 0% is about no effect
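HEK293 T-REx D2 cells, tet-induced, calcium dye no-wash. Cpd pintool add, 180 s kinetic, then EC80 DA, 180 s kinetic. Ca flux read.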
D2 ag-1: agonists of human D2 dopamine receptor (beta-arrestin); P14416; hit rate 0.084% among 360,000; activation, % (no concentration beside the values); DiscoveRx PathHunter D2 beta-arrestin, luminescence, 90 min; 100% = 57 uM dopamine signal; in the data active = activation above about 40%; inconclusive = between about 15% and that limit
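Agonist mode: compounds alone added to overnight-plated D2 PathHunter cells for 90 min at 37 C, with 57 uM final dopamine (EC100) defining full response. Beta-arrestin recruitment detected by chemiluminescent reagent, read after 1 h at ambient temperature.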
D2 PAM-2: positive allosteric modulators of human D2 dopamine receptor | potentiation, % at 10 µM | hit rate 0.34% among 340,000 | HEK293 T-REx D2, calcium flux, EC20 dopamine potentiation;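 active = potentiation over 3 SD above the plate norm, cut at about 30% in these data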; note: 0% is about no effect
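Potentiation of an EC20 dopamine calcium response is measured in a force-coupled, tetracycline-inducible Hek293 Trex D2 line. Compound-only kinetic reads over 180 s flag agonists before dopamine addition.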
D2 ag-2: D2 dopamine receptor (human) agonism | activation, % at 2 µM | P14416 | hit rate 0.53% among 340,000 | HEK293 T-REx D2 cells, calcium flux agonist mode;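 active = activation over 3 SD above normal in the single-dose calcium agonist read, cut at about 30% in these data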; note: 0% is about no effect
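Calcium-flux readout, 1 cycle/sec over 180 s following compound pin transfer, in inducible HEK293 Trex D2 cells (force-coupled); dopamine controls included. Positive calcium responses during this window marked compounds as potential agonists.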
D3 arrestin ag: activates human D3 dopamine receptor beta-arrestin recruitment | shares compounds with D2 ag-2 | DiscoveRx D3 beta-arrestin cells, luminescence, 90 min | Potency, µM (series often up to 76.9 µM), for inactives: at the top dose activation, most hits filed as activators | hit rate 4% among 2,300;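 note: potency is the fitted concentration of half-maximal effect; 100% = dopamine control response; nearly all actives have a fitted effect of over 70% in size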
D2 ag-3: D2 receptor agonism, beta-arrestin counterscreen; shares compounds with D2 ag-2; hit rate 5.9% among 2,300; DiscoveRx PathHunter D2 beta-arrestin, luminescence, 90 min; response scale: percent relative to full dopamine signal; Potency, µM (series often up to 76.9 µM), inactives show at the highest dose activation, hits mostly activators; note: potency is the fitted concentration of half-maximal effect; % of control where 0% means no effect; nearly all actives have a fitted effect of over 70% in size
* = called active by the depositor; ? = inconclusive; . = no result given. Unless noted, calls come from the whole dose curve; as a rule, active = well fitted activation curve with a large enough effect; inconclusive = small, poorly fitted or top-dose-only effect; inactive = flat fitted curve, though single readings scatter.

SMILES	D2 PAM-1	B2AR arrestin	D2 antagonist	D2 ag-1	D2 PAM-2	D2 ag-2	D3 arrestin ag	D2 ag-3
CCC(C)NC(=O)C(CCSC)NC(=O)c1ccccc1 (centres undefined)	1	0%	23	-5	2	1	.	.
OC(CSc1ccccc1Cl)CN1CCN(c2ccccc2F)CC1 (centres undefined)	20	0%	74*	?	-17	63*	45µM*	?
O=C(c1cccs1)N1CCN(Cc2cccc([N+](=O)[O-])c2)CC1	-7	0%	38*	-1	-16	71*	24%	?
Cc1cccc(NC(=O)CSCC(=O)Nc2ccc(S(=O)(=O)N3CCOCC3)cc2)c1	-21	0%	-1	-2	7	0	.	.
CN(CCOc1ccccc1Cl)Cc1ccccc1	-3	0%	85*	2	-28	25	?	-3%
CCC(=NCCc1ccccc1)C1=C(O)CCC1=O	2	0%	-5	-4	-17	49*	3%	2%
COCCNC(=O)C(=O)Nc1ccc2c(c1)N(S(=O)(=O)c1cccs1)CCC2	-10	0%	2	1	-1	0	.	.
CCCS(=O)(=O)c1nc(S(=O)(=O)c2ccc(C)cc2)c(NCc2ccc3c(c2)OCO3)s1	-11	0%	25	-2	-5	1	.	.
O=C(NN=C1CCCC1)c1cc(-c2ccccc2)n[nH]1	0	-1%	.	-1	5	.	.	.
CC(C)(C)OC(=O)N[C@H](C(=O)OC(C)(C)C)c1ccc2ccccc2c1	-1	0%	-6	-5	15	-1	2%	-4%
CCCC(=O)Nc1ccc(C(=O)NNC(=O)c2ccccc2Br)cc1	-5	-1%	0	1	12	0	.	.
CC(C)(C)C1CCC(N2CCN(c3ccccc3)CC2)CC1 (centres undefined)	-48	-1%	86*	2	-35	73*	5%	?
COc1ccc(S(=O)(=O)N2CCOCC2)cc1NC(=O)[C@@H]1CCCN1C(=O)c1cccs1	1	0%	7	1	2	0	.	.
CCOC(=O)c1sc(=S)n(-c2ccccc2OC)c1N	-7	0%	.	-4	.	.	.	.
O=C(NCCCn1ccnc1)C(=O)NCC(c1ccco1)N1CCN(c2ccccc2)CC1 (centres undefined)	15	0%	16	54*	-24	63*	20%	?
CCN(CC)S(=O)(=O)c1cc(NC(=O)c2ccc(-n3cncn3)c([N+](=O)[O-])c2)ccc1C	8	-1%	-19	6	-19	57*	20%	17%
Cc1cc(=O)oc(C)c1C(=O)N1CCN(Cc2ccc3c(c2)OCO3)CC1	-10	-5%	16	4	7	0	2%	16%
COc1ccc2nc3ccccc3nc2c1NC(=O)c1ccc(Cl)cc1Cl	-25	-1%	6	-7	-3	29	-6%	15%
Cc1ccc(C(=O)N2CCN(Cc3ccccc3)CC2)o1	-45	0%	-14	10	-18	50*	0%	3%
COc1ccccc1N1CCN(CCCNC(=O)Nc2ccccc2)CC1	-12	-1%	101*	?	-30	87*	29%	28%
CC(C)OC(=O)c1ccc(NC(=S)NC(=O)c2cncc(Br)c2)cc1	-1	0%	-1	-3	8	-1	.	.
CCN1CCN(C(=O)CNC(=O)c2nn(-c3ccc(OC)cc3)c(=O)c3ccccc23)CC1	-6	-1%	0	-2	-28	51*	-9%	-5%
O=C(CN1CCN(c2ccccn2)CC1)N1CC(O)CO1 (centres undefined)	0	-1%	12	7	-13	29	21%	6%
O=C(CN1CCN(c2ccc(O)cc2)CC1)Nc1cc(S(=O)(=O)N2CCCC2)ccc1Cl	-3	-1%	44*	1	-17	54*	40µM*	?
O=C(CSCc1ccc(Br)cc1)N1CCCC1	-2	0%	12	-3	-4	2	.	.
SMILES	D2 PAM-1	B2AR arrestin	D2 antagonist	D2 ag-1	D2 PAM-2	D2 ag-2	D3 arrestin ag	D2 ag-3
CC1CCCC(NC(=O)COC(=O)c2ccc3ncsc3c2)C1C (centres undefined)	-4	0%	.	-1	.	.	-2%	4%
O=C(NCCCN1CCN(c2cccc(Cl)c2)CC1)c1nc(-c2ccncc2)no1	-15	0%	82*	9	-36	69*	4%	21%
C[C@H]1[C@H](C)CC[C@]2(C)CC[C@]3(C)C(=CC(=O)C4[C@@]5(C)CC[C@H](O)C(C)(C)C5CC[C@]43C)[C@H]12 (some centres undefined)	0	0%	21	-4	0	0	-2%	-1%
OCC[C@H]1C[C@H](O)[C@@H](O)[C@@]2(OCCCc3ccccc32)O1	-2	-1%	-7	-3	0	1	0%	-4%
Cc1ccc(OCCN2CCN(C(=O)CCC(=O)Nc3nnc(C)s3)CC2)cc1	-16	0%	6	1	12	4	?	1%
CCOC(=O)[C@H]1[C@H]2COc3ccc(Cl)cc3[C@@H]2N2C(=O)CN(C)C(=O)[C@@]12C	-10	-1%	-8	-3	-18	0	-3%	-3%
Cc1ccccc1-n1nnnc1SCC(=O)NC1CC1	-5	-1%	.	-2	.	.	.	.
Cc1sc2ncnc(N3CCC(C(=O)NNC(=O)COc4ccc(Cl)cc4)CC3)c2c1C	7	.	.	7	.	.	.	.
COc1ccccc1C(=O)NCC(=O)N/N=C/c1cn[nH]c1-c1ccccc1	8	0%	22	5	-22	67*	8%	3%
O=C(CCc1nc2ccccc2c(=O)[nH]1)N1CCN(C/C=C/c2ccccc2)CC1	-11	0%	10	4	-31	19	16%	?
CCCC(C)NC(=O)c1cc(S(=O)(=O)N2CCCCCC2)ccc1OC (centres undefined)	0	0%	-12	-2	4	1	-5%	0%
CN(Cc1ccon1)C(=O)C1CCN(C2CCN(CCCc3ccccc3)CC2)CC1	-13	0%	20	0	-11	49*	-4%	24%
O=C(CCN1C(=O)COc2ccccc21)NCCCN1CCN(c2ccccc2F)CC1	-14	0%	82*	14	-26	69*	17%	19%
C/C(=N\NC(=O)c1nnn(-c2nonc2N)c1-c1ccccc1)c1ccco1	-14	0%	-2	-15	26	10	2%	1%
COc1ccccc1C(=O)N1CCC(N2CCN(c3ccccc3)CC2)CC1	-6	1%	69*	?	-23	78*	?	?
O=C1C(Nc2ccccc2)=C(N2CCCCC2)C(=O)c2ccccc21	19	0%	-18	7	3	0	.	.
